The record followed here is PubChem BioAssay (EPA / NIEHS).

Assay [1] has as its target human Peroxisome Proliferator-activated Receptor alpha (PPARa), PPARA (gene 5465) (UniProt Q07869). In words: ATG_PPARa_TRANS: Attagene TRANS-FACTORIAL HepG2 Assay for human Peroxisome Proliferator-activated Receptor alpha (PPARa) (AID 2283001; active = hit-call score of the fitted dose curve at least 0.9, where 1 is the maximum;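 as to AC50: potency for gain of reporter signal over DMSO so agonist or activator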). In short, it runs like this: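 Measures transcriptional activity of an exogenous chimeric PPARa-Gal4 protein in transiently transfected HepG2 cells after 24 h dosing. Reporter mRNA quantified via RT-PCR and capillary electrophoresis; DMSO served as negative control.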

Read-out in assay [2]: Intercellular Adhesion Molecule 1 (ICAM1), ICAM1 (gene 3383)
In words: BSK_3C_ICAM1: BioMAP Diversity Plus: 3C Assay for Intercellular Adhesion Molecule 1 (ICAM1) Biomarker Activity (AID 2283003). Particulars: primary human endothelial cells (HUVEC); actives raise or lower the signal. The gist of the method: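 Primary human umbilical vein endothelial cells in the BioMAP 3C system were exposed to chemicals for 24 h, then ICAM-1 was quantified by ELISA. Activity was fitted bidirectionally against the DMSO negative control baseline.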

Assay [3] concerns the target Retinoic acid receptor alpha (Homo sapiens) (UniProt P10276). In words: ATG_RARa_TRANS: Attagene TRANS-FACTORIAL HepG2 Assay for human Retinoic Acid Receptor alpha (RARa) (AID 2283005; active = hit-call score of the fitted dose curve at least 0.9, where 1 is the maximum). The gist of the method: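 HepG2 transiently transfected with multiplex GAL4-UAS reporter units including a human RARa–GAL4 chimera; 24 h compound exposure. Reporter mRNA quantified by RT-PCR, 6-FAM labeling and capillary electrophoresis; gain of signal versus DMSO.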

Assay [4] is described as follows: BSK_3C_Proliferation: Cell Proliferation Assessment in the BioMAP Diversity Plus: 3C Assay (AID 2283006).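 As to AC50: potency may reflect either rise or fall in cell number versus DMSO.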 Particulars: primary human endothelial cells (HUVEC). The gist of the method:
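Human umbilical vein endothelial cells were grown sub-confluent and exposed to chemical for 48 h, then fixed with 10% TCA and stained with 0.1% sulforhodamine B; absorbance at 560 nm gave relative cell number, fitted bidirectionally against DMSO baseline.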

Assay [5] deals with Nuclear receptor subfamily 1 group I member 2 (Homo sapiens) (UniProt O75469). The assay can be described thus: ATG_PXR_TRANS: Attagene TRANS-FACTORIAL HepG2 Assay for human Pregnane X Receptor (PXR) (AID 2283008; active = hit-call score of the fitted dose curve at least 0.9, where 1 is the maximum). In short, it runs like this:
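Measures mRNA induction of a GAL4-UAS-driven reporter in human HepG2 cells transiently expressing PXR fused to Gal4, following 24 h treatment. DMSO served as negative control and baseline.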

Assay [6] concerns the target human RAR-related Orphan Receptor gamma (RORg), RORC (gene 6097) (UniProt P51449). In words: ATG_RORg_TRANS: Attagene TRANS-FACTORIAL HepG2 Assay for human RAR-related Orphan Receptor gamma (RORg) (AID 2283011; active = hit-call score of the fitted dose curve at least 0.9, where 1 is the maximum). In short, it runs like this: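 Readout: reporter transcript induction (RT-PCR, fluorescent primer extension, capillary electrophoresis) after 24 h compound exposure of transiently transfected HepG2 cells carrying a RORg-Gal4 chimera and GAL4-UAS reporters; DMSO served as baseline, with increasing signal fitted.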

In assay [7] the target is Retinoic acid receptor RXR-alpha (Homo sapiens) (UniProt P19793). In words: ATG_RXRa_TRANS: Attagene TRANS-FACTORIAL HepG2 Assay for human Retinoid X Receptor alpha (RXRa) (AID 2283012; active = hit-call score of the fitted dose curve at least 0.9, where 1 is the maximum). The gist of the method:
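HepG2 cells transiently transfected with multiplexed GAL4-UAS reporter units and chimeric NR-GAL4 fusions, dosed 24 h. Reporter mRNA measured by RT-PCR, FAM labelling, HpaI digestion and capillary electrophoresis; gain-of-signal fitted relative to DMSO baseline.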

Read-out in assay [8]: E-selectin (Homo sapiens) (UniProt P16581)
In words: BSK_3C_Eselectin: BioMAP Diversity Plus: 3C Assay for Eselectin Biomarker Activity (AID 2283015).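 As to outcome: cell surface E-selectin protein quantified by ELISA 24 h after dosing.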 The settings on record: primary human endothelial cells (HUVEC); actives raise or lower the signal. The gist of the method:
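Primary human umbilical vein endothelial cells (3C system) were dosed with chemical and cell-surface E-selectin measured by ELISA 24 h later. Bidirectional curve fitting used DMSO as negative control and baseline.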

Read-out in assay [9]: Interleukin-1 alpha (IL1a), IL1A (gene 3552)
In words: BSK_BE3C_IL1a: BioMAP Diversity Plus: BE3C Assay for Interleukin-1 alpha (IL1a) Biomarker Activity (AID 2283016). The settings on record: primary human bronchial epithelial cells; actives raise or lower the signal. The gist of the method:
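Human primary bronchial epithelial cells (BE3C system) were dosed with compound and IL-1a measured by ELISA 24 h later. Activity was fitted bidirectionally against DMSO baseline; cytotoxicity was tracked in parallel cultures by SRB total-protein staining.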

Read-out in assay [10]: Monocyte Chemoattractant Protein-1 (MCP1), CCL2 (gene 6347)
In words: BSK_3C_MCP1: BioMAP Diversity Plus: 3C Assay for Monocyte Chemoattractant Protein-1 (MCP1) Biomarker Activity (AID 2283017). Particulars: primary human endothelial cells (HUVEC); actives raise or lower the signal. The gist of the method: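 Primary human umbilical vein endothelial cells (3C system) were exposed to test chemical for 24 h, after which MCP-1 was quantified by ELISA. Activity was fitted bidirectionally against DMSO as negative control and baseline.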

Read-out in assay [11]: Monocyte Chemoattractant Protein-1 (MCP1), CCL2 (gene 6347)
The assay can be described thus: BSK_4H_MCP1: BioMAP Diversity Plus: 4H Assay for Monocyte Chemoattractant Protein-1 (MCP1) Biomarker Activity (AID 2283018). Particulars: primary human endothelial cells (HUVEC); actives raise or lower the signal. The gist of the method: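 Human umbilical vein endothelial cells (4H system) dosed with chemical; MCP-1 measured by ELISA 24 h after dosing. Bidirectional curve fitting against DMSO negative control as baseline; parallel SRB total-protein staining tracks overt cytotoxicity.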

Read-out in assay [12]: Human Leukocyte Antigen - DR isotype (HLADR), HLA-DRA (gene 3122)
In words: BSK_3C_HLADR: BioMAP Diversity Plus: 3C Assay for Human Leukocyte Antigen - DR isotype (HLADR) Biomarker Activity (AID 2283019). Particulars: primary human endothelial cells (HUVEC); actives raise or lower the signal. The gist of the method: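 Primary human umbilical vein endothelial cells (3C system) were dosed with compound and cell-surface HLA-DR was quantified by ELISA at 24 h. Activity was fitted bidirectionally against DMSO as negative control and baseline.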

Read-out in assay [13]: Interleukin-8 (IL8), CXCL8 (gene 3576)
In words: BSK_3C_IL8: BioMAP Diversity Plus: 3C Assay for Interleukin-8 (IL8) Biomarker Activity (AID 2283020). The settings on record: primary human endothelial cells (HUVEC); actives raise or lower the signal. In short, it runs like this: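 Primary human umbilical vein endothelial cells (3C system) were exposed to test chemical for 24 h, then IL-8 was quantified by ELISA. Responses were fitted bidirectionally against DMSO vehicle as baseline.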

In assay [14] the target is human Peroxisome Proliferator-activated Receptor delta (PPARd), PPARD (gene 5467) (UniProt Q03181). The assay can be described thus: ATG_PPARd_TRANS: Attagene TRANS-FACTORIAL HepG2 Assay for human Peroxisome Proliferator-activated Receptor delta (PPARd) (AID 2283002; active = hit-call score of the fitted dose curve at least 0.9, where 1 is the maximum). In short, it runs like this: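 HepG2 cells transiently transfected with GAL4-UAS multiplexed reporter units driven by exogenous chimeric NR-GAL4 proteins; 24 h compound exposure. Reporter mRNA measured by RT-PCR, 6-FAM primer extension, HpaI digestion and capillary electrophoresis; gain of signal fitted relative to DMSO.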
Sequence of human Peroxisome Proliferator-activated Receptor delta (PPARd), PPARD (gene 5467) (Q03181 whole entry, looked up, the tested form may be a part): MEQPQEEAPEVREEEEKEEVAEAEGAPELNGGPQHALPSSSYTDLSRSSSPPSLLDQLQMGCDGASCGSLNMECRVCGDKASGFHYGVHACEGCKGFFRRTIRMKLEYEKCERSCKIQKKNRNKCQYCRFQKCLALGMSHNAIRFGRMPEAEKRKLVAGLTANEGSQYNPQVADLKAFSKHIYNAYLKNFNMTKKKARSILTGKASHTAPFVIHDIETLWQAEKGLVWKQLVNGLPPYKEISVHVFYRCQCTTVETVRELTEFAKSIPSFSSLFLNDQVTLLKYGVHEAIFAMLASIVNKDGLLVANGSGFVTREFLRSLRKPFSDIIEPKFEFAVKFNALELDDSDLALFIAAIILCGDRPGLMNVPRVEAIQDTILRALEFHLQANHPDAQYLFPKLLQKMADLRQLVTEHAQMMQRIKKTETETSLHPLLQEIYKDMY

The target of assay [15] is human Retinoic Acid Receptor gamma (RARg), RARG (gene 5916) (UniProt P13631). The assay can be described thus: ATG_RARg_TRANS: Attagene TRANS-FACTORIAL HepG2 Assay for human Retinoic Acid Receptor gamma (RARg) (AID 2283009; active = hit-call score of the fitted dose curve at least 0.9, where 1 is the maximum). In short, it runs like this:
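HepG2 cells transiently transfected with multiplexed reporter units expressing chimeric RARg-GAL4 and GAL4-UAS-driven reporters; 24 h compound exposure. Reporter mRNA quantified by RT-PCR with fluorescent labelling and capillary electrophoresis; gain-of-signal fitted relative to DMSO baseline.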

Assay [16] has as its target human RAR-related Orphan Receptor beta (RORb), RORB (gene 6096) (UniProt Q92753). In words: ATG_RORb_TRANS: Attagene TRANS-FACTORIAL HepG2 Assay for human RAR-related Orphan Receptor beta (RORb) (AID 2283010; active = hit-call score of the fitted dose curve at least 0.9, where 1 is the maximum). The gist of the method: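 HepG2 cells were transiently transfected with multiplexed GAL4-UAS reporter units expressing chimeric nuclear receptor–GAL4 proteins, then dosed for 24 h. Reporter mRNA was quantified by RT-PCR with fluorescent labelling and capillary electrophoresis; gain of signal was fitted relative to DMSO.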

Assay [17] deals with human Retinoid X Receptor beta (RXRb), RXRB (gene 6257) (UniProt P28702). In words: ATG_RXRb_TRANS: Attagene TRANS-FACTORIAL HepG2 Assay for human Retinoid X Receptor beta (RXRb) (AID 2283013; active = hit-call score of the fitted dose curve at least 0.9, where 1 is the maximum). In short, it runs like this:
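HepG2 cells transiently transfected with multiplexed reporter units driven by GAL4-UAS and exogenous chimeric NR-Gal4 proteins; treated 24 h. Reporter mRNA measured by RT-PCR, 6-FAM labelling and capillary electrophoresis; gain-of-signal fitted versus DMSO baseline.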

Assay [18] has as its target human Thyroid Receptor alpha (THRa1), THRA (gene 7067) (UniProt P10827). The assay can be described thus: ATG_THRa1_TRANS: Attagene TRANS-FACTORIAL HepG2 Assay for human Thyroid Receptor alpha (THRa1) (AID 2283014; active = hit-call score of the fitted dose curve at least 0.9, where 1 is the maximum). In short, it runs like this:
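HepG2 cells transiently transfected with multiplexed GAL4-UAS reporter units for exogenous chimeric THRa1-Gal4; reporter mRNA measured 24 h after dosing by RT-PCR, 6-FAM labelling, HpaI digestion and capillary electrophoresis. Gain-of-signal fitted versus DMSO baseline.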

Read-out in assay [19]: Monokine induced gamma interferon (MIG), CXCL9 (gene 4283)
In words: BSK_3C_MIG: BioMAP Diversity Plus: 3C Assay for Monokine induced gamma interferon (MIG) Biomarker Activity (AID 2283021).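 As to AC50: MIG protein level measured by immunoassay in the treated endothelial cultures.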 Particulars: primary human endothelial cells (HUVEC); actives raise or lower the signal. In short, it runs like this:
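Primary human umbilical vein endothelial cells in the 3C system were exposed to chemical for 24 h, after which MIG was quantified by ELISA. Activity was fitted bidirectionally against DMSO as negative control and baseline.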

Results filed as inconclusive are left out. More than one record can exist for a structure, and the calls need not agree. Active and inactive are the calls of the source. The calls were made as follows, unless noted: active = hit-call score of the fitted dose curve at least 0.9, where 1 is the maximum; inactive = score below 0.9.

Sequence of Retinoic acid receptor RXR-alpha (Homo sapiens) (P19793 whole entry, looked up, the tested form may be a part): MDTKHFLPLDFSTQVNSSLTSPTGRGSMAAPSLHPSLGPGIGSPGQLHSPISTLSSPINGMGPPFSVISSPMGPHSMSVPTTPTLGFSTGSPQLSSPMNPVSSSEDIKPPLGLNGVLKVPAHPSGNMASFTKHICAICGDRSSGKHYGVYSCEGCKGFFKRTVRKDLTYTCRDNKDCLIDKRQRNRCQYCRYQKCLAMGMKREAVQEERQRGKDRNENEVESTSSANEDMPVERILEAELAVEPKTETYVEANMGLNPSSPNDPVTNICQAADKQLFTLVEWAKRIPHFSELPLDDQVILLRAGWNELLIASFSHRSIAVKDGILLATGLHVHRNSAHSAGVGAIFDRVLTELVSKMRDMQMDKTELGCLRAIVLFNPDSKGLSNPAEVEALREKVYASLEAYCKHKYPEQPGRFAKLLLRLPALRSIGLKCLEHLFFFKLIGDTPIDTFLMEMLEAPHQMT
Sequence of human RAR-related Orphan Receptor gamma (RORg), RORC (gene 6097) (P51449 whole entry, looked up, the tested form may be a part): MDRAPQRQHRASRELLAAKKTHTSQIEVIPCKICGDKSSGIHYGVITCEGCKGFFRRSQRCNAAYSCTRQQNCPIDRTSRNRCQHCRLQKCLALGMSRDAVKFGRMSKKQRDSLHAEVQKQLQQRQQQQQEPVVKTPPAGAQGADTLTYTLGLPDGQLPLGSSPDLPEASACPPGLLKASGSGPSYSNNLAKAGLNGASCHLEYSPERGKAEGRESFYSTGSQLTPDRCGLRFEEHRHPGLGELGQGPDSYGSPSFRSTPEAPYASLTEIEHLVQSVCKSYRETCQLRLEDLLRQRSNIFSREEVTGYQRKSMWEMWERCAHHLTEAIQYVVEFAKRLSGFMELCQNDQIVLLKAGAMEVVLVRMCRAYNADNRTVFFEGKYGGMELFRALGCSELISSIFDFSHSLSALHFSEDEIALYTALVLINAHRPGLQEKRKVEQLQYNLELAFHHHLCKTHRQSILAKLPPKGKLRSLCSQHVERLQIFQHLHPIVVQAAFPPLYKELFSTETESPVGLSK
Sequence of human Thyroid Receptor alpha (THRa1), THRA (gene 7067) (P10827 whole entry, looked up, the tested form may be a part): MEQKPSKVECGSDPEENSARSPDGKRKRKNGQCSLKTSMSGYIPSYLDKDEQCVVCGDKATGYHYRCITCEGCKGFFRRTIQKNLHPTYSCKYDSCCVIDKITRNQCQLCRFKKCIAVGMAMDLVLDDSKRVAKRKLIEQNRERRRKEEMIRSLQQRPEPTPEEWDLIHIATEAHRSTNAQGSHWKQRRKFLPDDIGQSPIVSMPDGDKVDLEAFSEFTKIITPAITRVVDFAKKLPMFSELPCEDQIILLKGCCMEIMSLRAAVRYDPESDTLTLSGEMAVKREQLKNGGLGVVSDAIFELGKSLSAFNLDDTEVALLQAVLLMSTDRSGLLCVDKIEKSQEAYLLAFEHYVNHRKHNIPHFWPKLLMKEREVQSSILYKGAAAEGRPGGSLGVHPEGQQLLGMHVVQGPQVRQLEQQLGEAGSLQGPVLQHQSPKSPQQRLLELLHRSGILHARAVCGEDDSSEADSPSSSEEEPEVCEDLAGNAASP
Sequence of E-selectin (Homo sapiens) (P16581 whole entry, looked up): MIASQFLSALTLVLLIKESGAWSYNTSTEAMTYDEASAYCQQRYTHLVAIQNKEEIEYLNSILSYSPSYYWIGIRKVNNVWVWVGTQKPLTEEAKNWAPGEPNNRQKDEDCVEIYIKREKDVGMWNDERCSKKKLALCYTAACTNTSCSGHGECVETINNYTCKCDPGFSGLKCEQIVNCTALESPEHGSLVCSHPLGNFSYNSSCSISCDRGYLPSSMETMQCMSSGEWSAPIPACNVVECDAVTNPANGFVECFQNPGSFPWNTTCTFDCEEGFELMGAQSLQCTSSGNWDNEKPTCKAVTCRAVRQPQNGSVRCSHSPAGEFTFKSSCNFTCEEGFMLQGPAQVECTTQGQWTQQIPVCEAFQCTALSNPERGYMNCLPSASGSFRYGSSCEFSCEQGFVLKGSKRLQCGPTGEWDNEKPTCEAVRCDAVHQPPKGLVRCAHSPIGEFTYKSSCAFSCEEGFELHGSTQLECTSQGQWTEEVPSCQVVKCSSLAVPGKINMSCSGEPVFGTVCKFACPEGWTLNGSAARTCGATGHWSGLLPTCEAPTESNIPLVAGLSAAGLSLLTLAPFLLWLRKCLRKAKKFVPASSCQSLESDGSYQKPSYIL
Sequence of Nuclear receptor subfamily 1 group I member 2 (Homo sapiens) (O75469 whole entry, looked up, the tested form may be a part): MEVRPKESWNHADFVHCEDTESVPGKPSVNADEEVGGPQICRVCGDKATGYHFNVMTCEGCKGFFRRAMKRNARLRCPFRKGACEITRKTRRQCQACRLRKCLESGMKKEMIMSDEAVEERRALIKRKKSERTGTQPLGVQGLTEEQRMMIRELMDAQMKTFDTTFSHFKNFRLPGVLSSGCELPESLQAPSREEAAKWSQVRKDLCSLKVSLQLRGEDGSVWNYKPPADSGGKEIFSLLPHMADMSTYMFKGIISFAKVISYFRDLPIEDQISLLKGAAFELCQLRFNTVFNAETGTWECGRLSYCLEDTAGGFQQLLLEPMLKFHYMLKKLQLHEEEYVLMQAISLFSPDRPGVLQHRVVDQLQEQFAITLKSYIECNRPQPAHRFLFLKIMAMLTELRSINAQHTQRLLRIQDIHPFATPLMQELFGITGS
Sequence of human Peroxisome Proliferator-activated Receptor alpha (PPARa), PPARA (gene 5465) (Q07869 whole entry, looked up, the tested form may be a part): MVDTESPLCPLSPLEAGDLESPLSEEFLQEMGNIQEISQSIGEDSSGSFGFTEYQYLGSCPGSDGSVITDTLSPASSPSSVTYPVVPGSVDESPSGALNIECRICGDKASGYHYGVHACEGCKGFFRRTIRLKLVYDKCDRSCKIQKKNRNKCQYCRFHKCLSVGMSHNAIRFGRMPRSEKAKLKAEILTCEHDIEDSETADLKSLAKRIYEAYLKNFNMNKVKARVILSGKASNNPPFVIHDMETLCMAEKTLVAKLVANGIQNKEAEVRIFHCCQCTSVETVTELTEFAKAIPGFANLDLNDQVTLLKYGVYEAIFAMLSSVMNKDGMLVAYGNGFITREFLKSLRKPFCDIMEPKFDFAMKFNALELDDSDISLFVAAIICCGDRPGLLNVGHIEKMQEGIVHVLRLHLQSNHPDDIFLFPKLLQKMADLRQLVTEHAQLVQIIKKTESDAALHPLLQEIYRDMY
Sequence of human Retinoid X Receptor beta (RXRb), RXRB (gene 6257) (P28702 whole entry, looked up, the tested form may be a part): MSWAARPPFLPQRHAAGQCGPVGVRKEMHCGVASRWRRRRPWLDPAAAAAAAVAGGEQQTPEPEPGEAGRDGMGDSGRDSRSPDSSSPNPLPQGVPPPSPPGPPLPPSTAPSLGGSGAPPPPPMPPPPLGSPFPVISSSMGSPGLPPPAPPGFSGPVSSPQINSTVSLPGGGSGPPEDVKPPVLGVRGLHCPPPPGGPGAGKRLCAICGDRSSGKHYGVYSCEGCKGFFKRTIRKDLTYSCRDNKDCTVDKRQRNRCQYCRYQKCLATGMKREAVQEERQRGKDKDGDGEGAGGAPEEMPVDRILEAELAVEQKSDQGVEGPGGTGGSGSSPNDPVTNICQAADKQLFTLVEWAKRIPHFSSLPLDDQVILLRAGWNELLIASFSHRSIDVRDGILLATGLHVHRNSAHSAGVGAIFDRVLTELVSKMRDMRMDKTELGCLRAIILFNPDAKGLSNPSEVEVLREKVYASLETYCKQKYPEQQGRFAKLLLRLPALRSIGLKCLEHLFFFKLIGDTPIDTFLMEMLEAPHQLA
Sequence of human RAR-related Orphan Receptor beta (RORb), RORB (gene 6096) (Q92753 whole entry, looked up, the tested form may be a part): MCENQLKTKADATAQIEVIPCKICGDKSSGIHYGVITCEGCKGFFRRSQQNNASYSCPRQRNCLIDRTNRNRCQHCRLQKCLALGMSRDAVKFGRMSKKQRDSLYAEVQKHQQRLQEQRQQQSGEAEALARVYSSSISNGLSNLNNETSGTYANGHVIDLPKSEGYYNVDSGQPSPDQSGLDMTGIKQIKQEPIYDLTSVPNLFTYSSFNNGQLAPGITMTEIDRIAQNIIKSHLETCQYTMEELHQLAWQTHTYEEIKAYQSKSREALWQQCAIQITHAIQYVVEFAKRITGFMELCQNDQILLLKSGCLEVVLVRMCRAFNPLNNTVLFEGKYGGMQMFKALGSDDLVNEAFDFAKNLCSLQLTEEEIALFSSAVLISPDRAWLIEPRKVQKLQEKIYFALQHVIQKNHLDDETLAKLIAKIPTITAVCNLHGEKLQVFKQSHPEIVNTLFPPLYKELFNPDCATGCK
Sequence of Retinoic acid receptor alpha (Homo sapiens) (P10276 whole entry, looked up, the tested form may be a part): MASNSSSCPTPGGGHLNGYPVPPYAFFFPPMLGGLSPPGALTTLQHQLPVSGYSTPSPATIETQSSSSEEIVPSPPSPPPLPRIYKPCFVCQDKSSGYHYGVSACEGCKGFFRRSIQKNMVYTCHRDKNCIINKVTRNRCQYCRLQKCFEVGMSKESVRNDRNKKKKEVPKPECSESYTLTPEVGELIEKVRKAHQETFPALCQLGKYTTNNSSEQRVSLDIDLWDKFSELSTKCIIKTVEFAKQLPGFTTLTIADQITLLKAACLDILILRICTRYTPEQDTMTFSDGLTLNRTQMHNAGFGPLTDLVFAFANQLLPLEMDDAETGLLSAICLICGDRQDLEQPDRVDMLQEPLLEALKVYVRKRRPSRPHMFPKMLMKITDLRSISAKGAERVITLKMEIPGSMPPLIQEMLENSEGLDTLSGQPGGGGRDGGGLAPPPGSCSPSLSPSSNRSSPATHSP

In the case of `O=C(O)c1ccccc1C(=O)OCc1ccccc1`, the outcome in assay [1], in assay [2], in assay [3], in assay [4], in assay [5] and in assay [6] was inactive. The result in [7], in assay [8], in [9], in [10], in assay [11] and in [12] was inactive. Moreover, in assay [13], the outcome was inactive.

As usually defined, the AC50 is the concentration at which the activity in the assay is half-maximal. As for `CCCCCCCCOC(=O)c1cc(O)c(O)c(O)c1`, the half-maximal activity concentration (AC50) was 33.4 µM (active) in assay [1]; 39.7 µM (active) in [14]; 17 µM (active) in [4]; 6.39 µM (active) in [5]; 38.8 µM (active) in [8]; 33.4 µM (active) in assay [9]. Also, the AC50 in assay [10] was 31.8 µM (active); in assay [11], 8.64 µM (active); in assay [12] it was 15.3 µM (active); in assay [13], 30.8 µM (active). The call in assay [15], in [16], in assay [7], in [17] and in assay [18] was inactive.

For `CN(C)C(=O)C1(N2CCCCC2)CCN(CC[C@@]2(c3ccc(Cl)c(Cl)c3)CN(C(=O)c3ccccc3)CCO2)CC1`, the compound was called inactive in assay [1], in [14], in assay [5], in [7] and in assay [18]. Further, the AC50 in assay [4] was 6.91 µM (active); in [8] it was 29.8 µM (active); in [9] it was 29.2 µM (active); in assay [10], 22.9 µM (active); in assay [11] it was 18.9 µM (active); in assay [12] it was 12.4 µM (active). The AC50 in assay [13] was 24.3 µM (active).

As to `Cc1ccc(C(C)C)cc1`, the outcome in assay [1], in assay [14], in [4], in [5], in [6] and in [17] was inactive. Also, the outcome in assay [18], in assay [8], in assay [9], in [10], in assay [11] and in assay [12] was inactive. Also, the result in assay [13] and in assay [19] was inactive.

`O=C(O)Cc1cc(I)c(Oc2ccc(O)c(I)c2)c(I)c1`: the compound was classed as inactive in [1], in assay [14], in assay [2], in [5], in assay [6] and in assay [7]. The result in [8], in assay [10], in assay [11], in [12], in assay [13] and in assay [19] was inactive. Further, the results for the half-maximal activity concentration (AC50) in assay [4], in assay [5] and in assay [9] were 9.41 µM (active), 19.4 µM (active) and 25.5 µM (active), respectively.

`CCOC(=O)O[C@H](C)OC(=O)c1ccc2c(c1)cc(C(=O)NC1CCN(C(C)C)CC1)n2Cc1cc(-c2ccc(Cl)s2)on1`: the call in [1] and in assay [5] was inactive. The AC50 was 8.99 µM (active) in [2]; 1.77 µM (active) in assay [4]; 7.05 µM (active) in assay [8]; 11 µM (active) in assay [9]; 6.56 µM (active) in assay [10]; 5.27 µM (active) in [11]. Besides, the AC50 was 7.08 µM (active) in assay [12], 6.77 µM (active) in assay [13] and 8.78 µM (active) in [19].
